Results on seven sequences are retold here after the supplement of paper PMC6555819.

Common to all, as to assay: PBM binding z-score (relative to random genomic background probes); higher = stronger binding; sequences stand for … in GC…GCGATTGACAGCGTAGAATGAAGG
Assay [1] concerns FXR:RXRa (NR concentration 270 nM, RXRa partner concentration 90 nM). The method in brief: (§1)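 Binding z-scores were set against random background probes. The data came from custom Agilent 4×180K protein-binding microarrays carrying double-stranded probes with 34-nt variable regions, incubated 1 h with ligand-free nuclear receptor dimers. Partner-specific antibodies detected binding, and scanned fluorescence was regression-normalized.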

The test system of assay [2] is LXRa:RXRa (NR concentration 270 nM, RXRa partner concentration 90 nM). The essentials: as §1
The subject of assay [3] is LXRa homodimer (NR concentration 270 nM). The method in brief: as §1
The subject of assay [4] is LXRb:RXRa (NR concentration 270 nM, RXRa partner concentration 90 nM). The essentials:
as §1

Assay [5] relates to LXRb homodimer (NR concentration 270 nM). The essentials: as §1
Assay [6] concerns PPARa:RXRa (NR concentration 270 nM, RXRa partner concentration 90 nM). The method in brief:
as §1

In assay [7] the test system is PPARg:RXRa (NR concentration 180 nM, RXRa partner concentration 90 nM). The method in brief:
as §1

The subject of assay [8] is PPARg:RXRa 270nM:90nM, anti-RXR (NR concentration 270 nM, RXRa partner concentration 90 nM). The essentials:
as §1

Assay [9] has as its system PPARg:RXRa 30nM:10nM, anti-RXR (NR concentration 30 nM, RXRa partner concentration 10 nM). The method in brief:
as §1

The subject of assay [10] is PPARg:RXRa 90nM:30nM, anti-RXR (NR concentration 90 nM, RXRa partner concentration 30 nM). The method in brief: as §1
The test system of assay [11] is PPARg:RXRa DBDmut IVT, anti-RXR (DBD mutation: RXRa K156A/R161A, NR concentration 270 nM, RXRa partner concentration 90 nM). The essentials: as §1
In assay [12] the test system is PPARg:RXRa IVT, anti-PPARg (NR concentration 270 nM, RXRa partner concentration 90 nM). The method in brief: as §1
For assay [13], the system named is PPARg DBDmut:RXRa IVT, anti-PPARg (DBD mutation: PPARg1 K132A/R137A, NR concentration 270 nM, RXRa partner concentration 90 nM). The method in brief:
as §1

The subject of assay [14] is PPARg DBDmut IVT, anti-PPARg (DBD mutation: PPARg1 K132A/R137A, NR concentration 270 nM). The method in brief: as §1
For assay [15], the system named is PPARg homodimer (NR concentration 180 nM). The method in brief:
as §1

The test system of assay [16] is PXR:RXRa (NR concentration 270 nM, RXRa partner concentration 90 nM). The essentials: as §1
The subject of assay [17] is PXR homodimer (NR concentration 270 nM). The essentials: as §1
The subject of assay [18] is RARa:RXR (NR concentration 270 nM, RXRa partner concentration 90 nM). The essentials:
as §1

In assay [19] the test system is RARa homodimer (NR concentration 270 nM). The method in brief:
as §1

For assay [20], the system named is RARb:RXRa (NR concentration 270 nM, RXRa partner concentration 90 nM). The method in brief: as §1

For the sequence CCTACTGGGCCACGAAAGGTCATTGACTCAGTGA, the PBM binding z-score in assay [1] was 4.14; in assay [2], 5.29; in assay [3], 4.5; in [4] it was 4.65; in assay [5] it was 0.406; in assay [6], 5. Besides, the PBM binding z-score in [7] was found to be 4.93; in assay [8] it was 4.87; in assay [9] it was 2.71; in assay [10], 4.15; in assay [11], 5.69; in assay [12], 5.8. The PBM binding z-score in assay [13] was 0.0683; in assay [14], -0.677; in assay [15], 2.13; in assay [16], 5.15; in assay [17], 1.92; in assay [18] it was 5.49. The PBM binding z-score in [19] came out at 0.622; in assay [20], 4.03.

Consider CCTTACGGGTCAAGGGTATAGCACGGGTGGTACG, for which the PBM binding z-score in assay [1] is 5.14; in assay [2] it was 3.24; in assay [3], -0.107; in assay [4], 2.59; in [5], -0.218; in [6], 5.12. For the same sequence, the PBM binding z-score in assay [7] came out at 5.03; in assay [8], 5.23; in [9], 2.3; in assay [10], 4.37; in assay [11], 1.83; in assay [12], 3.8. For the same sequence, the PBM binding z-score in assay [13] was 0.361; in [14], -0.594; in assay [15], 3.73; in assay [16] it was 2.9; in assay [17], -0.229; in [18], 4.27. Besides, the PBM binding z-score in assay [19] came to 0.518; in [20], 3.98.

In the case of AGATCGAGGGCACGCTGAGTTGATAGCAGAGTAG, the PBM binding z-score in assay [1] was 0.624; in assay [2], 0.579; in assay [3], -0.704; in assay [4], 0.248; in assay [5], -0.854; in assay [6] it was 1.83. In addition, the PBM binding z-score in [7] amounted to 1.76; in [8] it was 1.47; in assay [9] it was 0.155; in assay [10] it was 0.951; in assay [11] it was 3.66; in [12], 3.58. Moreover, the PBM binding z-score was 1.3 in assay [13]; 0.665 in [14]; -0.311 in assay [15]; 1.31 in assay [16]; 0.0547 in [17]; 0.734 in [18]. Besides, the PBM binding z-score was -0.531 in [19] and 2.42 in assay [20].

In the case of CGAACTAGGTCAGAACAGGACGGTGAAGGATGAT, the PBM binding z-score in assay [1] was 0.947; in [2], 0.319; in [3], -0.295; in [4] it was -0.0399; in assay [5] it was -0.471; in assay [6], 2.64. Besides, the PBM binding z-score came out at 4.74 in assay [7]; 4.11 in assay [8]; 2.15 in assay [9]; 3.38 in [10]; 7.03 in [11]; 7.23 in assay [12]. Moreover, the PBM binding z-score is 1.59 in [13]; 1.11 in assay [14]; 0.681 in [15]; 0.143 in [16]; -0.288 in assay [17]; 0.525 in assay [18]. Moreover, the results for the PBM binding z-score in assay [19] and in assay [20] were 0.0623 and 2.55, respectively.

For the sequence AGTCAAAGTTCATCTAGGTAAAGTAAGATATGCT, the PBM binding z-score in [1] was determined as 7.01; in assay [2] it was 5.97; in assay [3], 5.01; in assay [4] it was 4.24; in assay [5], 1.97; in assay [6], 5.14. Moreover, the PBM binding z-score in assay [7] was 7.07; in [8] it was 6.73; in assay [9] it was 3.75; in assay [10] it was 5.54; in [11], 1.06; in [12], 3.88. The PBM binding z-score was found to be 1.43 in [13]; 0.713 in assay [14]; 3.61 in assay [15]; 5.45 in assay [16]; 7.79 in [17]; 4.38 in [18]. In addition, the PBM binding z-score in [19] is 2.12; in assay [20], 5.22.

Turning to ATATGTAGGTTAGCTGGGGTCTTTCAGACTAGGC, the PBM binding z-score came out at 1.74 in assay [1]; 0.766 in assay [2]; 0.231 in [3]; 1.6 in assay [4]; 0.737 in assay [5]; 2.65 in assay [6]. The PBM binding z-score was found to be 2.84 in assay [7]; 2.65 in assay [8]; 0.594 in assay [9]; 1.91 in [10]; 6.49 in assay [11]; 5.47 in [12]. In addition, the PBM binding z-score is 0.793 in assay [13]; 0.845 in [14]; 0.937 in [15]; 1.68 in [16]; 0.227 in assay [17]; 0.915 in assay [18]. Also, the values for the PBM binding z-score in assay [19] and in assay [20] were 0.444 and 0.946, respectively.

For TCTATTAGTTGAATGGCAACCGACGAGTCCGTTT, the PBM binding z-score in assay [1] amounted to 1.04; in assay [2] it was 1.04; in [3] it was 0.119; in assay [4] it was 1.01; in assay [5], 0.477; in [6], 0.96. Moreover, the PBM binding z-score is -0.00847 in assay [7]; 2.18 in assay [8]; 3.81 in assay [9]; 2.92 in assay [10]; 2.47 in assay [11]; 0.106 in assay [12]. Moreover, the PBM binding z-score in assay [13] amounted to 0.422; in assay [14], 0.888; in assay [15], 1.27; in assay [16] it was 0.794; in assay [17] it was 0.892; in assay [18], 0.79. In addition, the PBM binding z-score in assay [19] came to 1.08; in [20], 0.622.
